Data on eight molecules can be found in PubChem BioAssay (Tox21).

Unmarked numbers belong to inactive results. Inconclusive results are not listed. Activity calls are given as the source filed them. Unless noted, the call rests on the fitted dose curve.

A short description of assay [1]: Nuclear factor erythroid 2-related factor 2/antioxidant responsive element (Nrf2/ARE) small molecule agonists: qHTS cell viability counter screen in human keratinocytes (AID 1919968; active means well fitted curve in the direction sought with a large enough effect in the repeat runs; an effect the other way counts as inactive or inconclusive; further: nearly all actives have a fitted effect of over 55% in size; further: potency means the concentration at half of the fitted maximal effect). The method, boiled down: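 Viability counter-screen: KeratinoSens reporter cells, DMSO-delivered compounds, 23 h at 37 C, CellTiter-Fluor fluorescence.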
A short description of assay [2]: Nuclear factor erythroid 2-related factor 2/antioxidant responsive element (Nrf2/ARE) small molecule agonists: luciferase reporter gene qHTS assay in human keratinocytes (AID 1919969). Further: nearly all actives have a fitted effect of over 35% in size. Further: potency means the concentration at half of the fitted maximal effect.
In assay [3] the target is Gonadotropin-releasing hormone receptor (Homo sapiens) (UniProt P30968). The experiment in a line: Human gonadotropin-releasing hormone receptor (GnRHR) small molecule agonists, calcium flux assay in GnRHR-HEK293 cells (AID 1920063). Further: nearly all actives have a fitted effect of over 35% in size. The method, boiled down:
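Tox21-format agonist screen using human GnRHR-expressing HEK293 cells and a fluorescent calcium dye; kinetic 3-min fluorescence reading after compound addition, 15-point concentration series run in triplicate.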
(A change in cytosolic calcium serves as a functional read-out for many receptors and channels.)

Assay [4] deals with KiSS-1 receptor (Homo sapiens) (UniProt Q969F8). The experiment in a line: Human kisspeptin (KISS1R) small molecule agonists, calcium flux assay in KISS1R-HEK293 cells (AID 1920064; active means well fitted curve in the direction sought with a large enough effect in the repeat runs; an effect the other way counts as inactive or inconclusive). The method, boiled down: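 Intracellular calcium mobilization in KISS1R-HEK293 cells was recorded by fluorescence (Ex/Em 480/540) for 3 min following compound addition to cells pre-loaded 1 h with calcium dye.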
KiSS-1 receptor (Homo sapiens), sequence (Q969F8 whole entry, looked up): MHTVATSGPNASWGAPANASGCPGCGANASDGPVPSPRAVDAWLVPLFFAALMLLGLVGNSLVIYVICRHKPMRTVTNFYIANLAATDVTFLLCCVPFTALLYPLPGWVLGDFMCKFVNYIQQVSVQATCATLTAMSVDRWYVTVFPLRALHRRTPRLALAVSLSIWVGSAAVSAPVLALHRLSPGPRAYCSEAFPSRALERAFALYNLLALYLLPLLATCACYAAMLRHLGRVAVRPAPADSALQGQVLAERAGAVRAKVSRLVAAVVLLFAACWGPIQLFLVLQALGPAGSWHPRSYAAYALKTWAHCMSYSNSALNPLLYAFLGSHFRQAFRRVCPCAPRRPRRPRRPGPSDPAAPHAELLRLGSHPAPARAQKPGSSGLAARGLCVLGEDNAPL

Assay [5] is described as follows: G protein-coupled receptor (GPCR) small molecule agonists, calcium flux assay: HEK293 wild type cell line counter screen (AID 1920065). The method, boiled down: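 In this agonist-mode screen, ATP is the positive control and DMSO the vehicle. Cells grow 18 h before a 1 h dye incubation at 37 C; signal is taken at Ex/Em 480/540 over 3 min.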
A short description of assay [6]: p53 small molecule agonists, cell-based qHTS assay with human liver microsomes: qHTS cell viability counter screen (AID 1963579). Further: nearly all actives have a fitted effect of over 45% in size. The method, boiled down: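 p53RE-bla cells, 4,000/well, dosed 5 hours after plating, with human liver microsomes (0.5 mg/mL final) plus NADPH (0.5 mg/mL final), 16 hours at 37 C. Viability read as CellTiter-Glo luminescence after 30 min at room temperature.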
Background: In qHTS, concentration-response curves come from the screen itself.

Assay [7] is described as follows: p53 small molecule agonists, cell-based qHTS assay with rat liver microsomes: qHTS cell viability counter screen (AID 1963580). Further: nearly all actives have a fitted effect of over 45% in size. Further: potency means the concentration at half of the fitted maximal effect. The method, boiled down: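 Intracellular ATP, by CellTiter-Glo luminescence, defines viability. HCT-116 p53RE-bla cells, 4,000 per well, were compound-treated in the presence of rat liver microsomes and NADPH for 16 h at 37 C.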
A short description of assay [8]: p53 small molecule agonists, cell-based qHTS assay: qHTS cell viability counter screen (AID 1963581). Further: nearly all actives have a fitted effect of over 45% in size. The method, boiled down:
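Compounds are pinned onto HCT-116 p53RE-bla cells and left 16 h at 37 C. Following the reporter FRET read, ATP is quantified by CellTiter-Glo luminescence after 30 min at room temperature.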

Assay [9] deals with 5-hydroxytryptamine receptor 2A (Homo sapiens) (UniProt P28223). The experiment in a line: 5-hydroxytryptamine receptor 2A (HTR2A) small molecule agonists, cell-based qHTS assay (AID 1963587). Further: nearly all actives have a fitted effect of over 30% in size. An outline of the steps: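 Kinetic calcium-flux fluorescence (2 min, 1 sec intervals) after compound addition in agonist mode. HTR2A-CHO cells were cultured 18 h, then dye-loaded 1 h at 37 C.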
5-hydroxytryptamine receptor 2A (Homo sapiens), sequence (P28223 whole entry, looked up): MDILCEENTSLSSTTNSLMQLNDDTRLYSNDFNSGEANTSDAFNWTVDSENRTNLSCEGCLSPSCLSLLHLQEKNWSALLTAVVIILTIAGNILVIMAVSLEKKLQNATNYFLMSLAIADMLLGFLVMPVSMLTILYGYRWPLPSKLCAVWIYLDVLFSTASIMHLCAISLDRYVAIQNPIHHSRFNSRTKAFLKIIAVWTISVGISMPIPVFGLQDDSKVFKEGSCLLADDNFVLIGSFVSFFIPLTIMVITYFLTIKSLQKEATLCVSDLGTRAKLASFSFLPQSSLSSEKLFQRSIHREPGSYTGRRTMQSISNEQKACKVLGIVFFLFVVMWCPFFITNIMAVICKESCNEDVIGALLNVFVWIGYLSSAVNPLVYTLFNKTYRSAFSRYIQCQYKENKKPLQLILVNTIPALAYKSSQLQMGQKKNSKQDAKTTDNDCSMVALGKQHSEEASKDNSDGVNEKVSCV

Assay [10] concerns the target Muscarinic acetylcholine receptor M1 (Homo sapiens) (UniProt P11229). In words: Cholinergic receptor muscarinic 1 (CHRM1) small molecule antagonists, cell-based qHTS assay (AID 1963588). Further: nearly all actives have a fitted effect of over 40% in size. An outline of the steps:
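CHRM1-CHO calcium-flux assay, antagonist mode. Cells were seeded 18 h, dye-loaded 1 h at 37 C and given compound for 5 min at RT, then acetylcholine was added at 50nM. FDSS fluorescence was read 3 min; 15 concentrations, three runs.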

The target is the same in assay [11]. In words: Cholinergic receptor muscarinic 1 (CHRM1) small molecule agonists, cell-based qHTS assay (AID 1963589). Further: nearly all actives have a fitted effect of over 35% in size. The method, boiled down: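 Stable CHRM1-CHO cells (human receptor) were incubated 18 h, dye-loaded for 1 h at 37 C and exposed to test compounds for agonist activity, with calcium-dependent fluorescence followed kinetically.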
Assay [12] can be described thus: cAMP Responsive Elements (CRE) small molecule agonists, cell-based qHTS assay (AID 1963590). The method, boiled down: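 FRET-based beta-lactamase readout (LiveBLAzer B/G, 2 h RT) quantified CRE activation in HEK 293T CRE-bla cells after 3 h treatment with DMSO-dissolved compounds.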
The nature of assay [13]: cAMP Responsive Elements (CRE) small molecule antagonists, cell-based qHTS assay (AID 1963591; active means well fitted inhibition curve with a large enough effect in the signal ratio in the repeat runs, not every such curve was filed as active; the % refers to the signal ratio). An outline of the steps:
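qHTS in CRE-bla HEK 293T cells: compound in DMSO, then 0.25 uM NKH477 (final), 3 h at 37 °C/5% CO2; beta-lactamase FRET read-out after 2 h substrate incubation.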

The target of assay [14] is Beta-2 adrenergic receptor (Homo sapiens) (UniProt P07550). The experiment in a line: Adrenergic beta2 receptor (ADRB2) small molecule antagonists, cell-based qHTS assay (AID 1963592). Further: series mostly up to about 92 µM; nearly all actives have a fitted effect of over 50% in size. An outline of the steps:
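Cells (CHO, stable ADRB2 overexpression) incubated 18-20hr at 37C; compounds added from DMSO; agonist mix (1nM isoproterenol, 100uM IBMX, 25uM Ro-20-1724) added; 0.5hr RT; d2-cAMP and anti-cAMP-cryptate added; 1hr RT; 665/615 nm read.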

For assay [15], the target named is D(2) dopamine receptor (Homo sapiens) (UniProt P14416). The experiment in a line: Dopamine D2 receptor (DRD2) small molecule agonists, cell-based qHTS assay (AID 1963594). Further: nearly all actives have a fitted effect of over 35% in size. An outline of the steps:
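cAMP accumulation in DRD2-HEK293 cells measured by HTRF after 1 h detection; compounds added 10 min before NKH477 (200nM […]) forskolin-analogue stimulation, 30 min at room temperature, with Ro20-1724 present at 0.1 mM final.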

Assay [16] shares this target. In words: Dopamine D2 receptor (DRD2) small molecule antagonists, cell-based qHTS assay (AID 1963595; active means well fitted inhibition curve with a large enough effect in the signal ratio in the repeat runs, with a control signal flat; the % refers to the signal ratio). An outline of the steps: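 DRD2-HEK293; 0.1 mM Ro20-1724; cpd 10 min RT; NKH477 200 nM + quinpirole 12 nM, 30 min RT; HTRF cAMP (cAMP-d2/anti-cAMP cryptate), 665/620 nm ratio after 1 h.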
For assay [17], the target named is 5-hydroxytryptamine receptor 2A (Homo sapiens) (UniProt P28223). The experiment in a line: 5-hydroxytryptamine receptor 2A (HTR2A) small molecule antagonists, cell-based qHTS assay (AID 1963586). Further: nearly all actives have a fitted effect of over 45% in size. An outline of the steps: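 Antagonist-mode intracellular calcium assay: DOI (4 nM) added after 5 min compound pre-incubation at room temperature to dye-loaded HTR2A-CHO cells. Fluorescence followed for 3 min, sampled every second.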

Assay [18] deals with Beta-2 adrenergic receptor (Homo sapiens) (UniProt P07550). The experiment in a line: Adrenergic beta2 receptor (ADRB2) small molecule agonists, cell-based qHTS assay (AID 1963593).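 Further: CHO cells stably overexpressing human ADRB2.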 The method, boiled down:
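CHO cells stably over-expressing ADRB2 were plated overnight at 37C, then dosed with compounds plus a stimulation mix containing 100uM IBMX and 25uM Ro-20-1724 for 0.5hr at room temperature. cAMP was measured by HTRF competition, 1hr.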
On the % scale 0 is the no-effect control and ±100 the full control effect.

Muscarinic acetylcholine receptor M1 (Homo sapiens), sequence (P11229 whole entry, looked up): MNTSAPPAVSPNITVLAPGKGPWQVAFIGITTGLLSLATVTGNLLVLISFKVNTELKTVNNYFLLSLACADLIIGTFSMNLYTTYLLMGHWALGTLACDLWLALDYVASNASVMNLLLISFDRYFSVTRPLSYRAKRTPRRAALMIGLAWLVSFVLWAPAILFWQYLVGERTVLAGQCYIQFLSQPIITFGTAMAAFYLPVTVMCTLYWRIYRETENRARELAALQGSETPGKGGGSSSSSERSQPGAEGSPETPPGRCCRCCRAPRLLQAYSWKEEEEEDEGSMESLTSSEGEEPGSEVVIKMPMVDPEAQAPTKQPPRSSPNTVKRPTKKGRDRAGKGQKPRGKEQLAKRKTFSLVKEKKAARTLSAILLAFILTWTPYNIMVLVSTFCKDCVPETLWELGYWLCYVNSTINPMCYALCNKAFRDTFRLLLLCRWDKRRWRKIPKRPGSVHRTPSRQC
Gonadotropin-releasing hormone receptor (Homo sapiens), sequence (P30968 whole entry, looked up): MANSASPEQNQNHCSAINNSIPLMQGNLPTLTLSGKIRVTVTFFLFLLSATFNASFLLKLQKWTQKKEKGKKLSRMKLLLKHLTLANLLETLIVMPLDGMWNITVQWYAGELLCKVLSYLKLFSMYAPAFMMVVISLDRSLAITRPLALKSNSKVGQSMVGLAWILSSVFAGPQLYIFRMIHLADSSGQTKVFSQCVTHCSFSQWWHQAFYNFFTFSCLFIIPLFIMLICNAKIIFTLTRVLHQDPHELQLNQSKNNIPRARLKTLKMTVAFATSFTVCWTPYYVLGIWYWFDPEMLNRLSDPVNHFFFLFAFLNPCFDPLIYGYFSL
D(2) dopamine receptor (Homo sapiens), sequence (P14416 whole entry, looked up): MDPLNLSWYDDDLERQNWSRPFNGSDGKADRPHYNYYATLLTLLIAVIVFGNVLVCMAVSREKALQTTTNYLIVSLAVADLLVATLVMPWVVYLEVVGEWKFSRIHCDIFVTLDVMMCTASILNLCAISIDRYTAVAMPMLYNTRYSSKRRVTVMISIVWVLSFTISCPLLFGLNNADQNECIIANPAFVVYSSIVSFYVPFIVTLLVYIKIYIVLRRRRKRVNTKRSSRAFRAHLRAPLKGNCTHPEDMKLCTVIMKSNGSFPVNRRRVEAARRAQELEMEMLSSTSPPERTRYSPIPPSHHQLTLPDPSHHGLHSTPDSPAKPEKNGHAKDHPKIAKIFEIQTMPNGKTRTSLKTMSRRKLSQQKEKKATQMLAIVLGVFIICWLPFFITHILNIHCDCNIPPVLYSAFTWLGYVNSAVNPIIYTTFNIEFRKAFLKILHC
Beta-2 adrenergic receptor (Homo sapiens), sequence (P07550 whole entry, looked up): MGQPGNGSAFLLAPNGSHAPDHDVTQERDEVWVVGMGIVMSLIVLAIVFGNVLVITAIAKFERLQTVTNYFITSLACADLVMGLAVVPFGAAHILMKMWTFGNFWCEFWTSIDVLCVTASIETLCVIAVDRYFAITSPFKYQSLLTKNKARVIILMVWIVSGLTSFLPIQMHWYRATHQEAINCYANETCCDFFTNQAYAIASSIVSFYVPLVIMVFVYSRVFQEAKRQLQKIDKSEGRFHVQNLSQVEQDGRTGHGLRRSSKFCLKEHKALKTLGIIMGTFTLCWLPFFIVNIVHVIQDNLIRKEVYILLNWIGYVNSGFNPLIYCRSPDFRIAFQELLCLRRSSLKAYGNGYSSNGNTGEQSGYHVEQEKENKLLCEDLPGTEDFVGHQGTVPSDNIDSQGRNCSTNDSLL

Turning to `ClCBr`, the Potency result in assay [1], in assay [2], in assay [3], in assay [4], in assay [5] and in assay [6] was “inactive” in each case. Also, the Potency entry in assay [7], in assay [8], in assay [9], in assay [10], in [11] and in assay [12] was “inactive” throughout. For the same molecule, the Potency entry in [13], in assay [14], in assay [15] and in [16] was “inactive” each time.
Regarding `C=C(C)C(=O)OCCCCOC(=O)C(=C)C`, the Potency result in [1], in assay [2], in assay [3], in assay [4], in assay [5] and in assay [6] was “inactive” in each case. Also, the Potency entry in assay [7], in [17], in assay [9], in assay [10], in assay [11] and in assay [12] was “inactive” throughout. For the same molecule, the Potency entry in [13], in assay [14], in assay [18], in assay [15] and in assay [16] was “inactive” in each case.
As to `NCC(CC(=O)O)c1ccc(Cl)cc1` (stereo not given), the activity change, negative = cytotoxicity in [1] was 20.7% [at 0.349 µM]; in assay [6] it was -3.85% [at 0.249 µM]; in [7] it was 5.91% [at 0.249 µM]; in [8], -8.51% [at 0.249 µM]. Also, in [2], the activity, positive = activation is 2.43% [at 0.349 µM]. For the same molecule, the activity change in [3] was -1.11% [at 0.217 µM, active compounds read high]. Also, the activation in assay [4] is -1.08% [at 0.29 µM]; in [5] it was 0.685% [at 0.217 µM]; in [12], -1.8% [at 0.349 µM]; in assay [18] it was 10.6% [at 0.349 µM]; in [15], 0.37% [at 0.349 µM]. Moreover, the activity change, negative = inhibition in assay [13] is -4.66% [at 0.349 µM]; in [14], 2.66% [at 0.349 µM]; in assay [16], 1.84% [at 0.348 µM].
As for `Cc1nc(N(C)C)nc(OC(=O)N(C)C)c1C`, the Potency entry in [1], in [2], in assay [3], in [4], in assay [5] and in assay [6] was “inactive” each time. For the same molecule, the Potency entry in [7], in assay [8], in assay [9], in assay [10], in [11] and in assay [13] was “inactive” each time. Besides, the Potency result in assay [14], in assay [18], in assay [15] and in [16] was “inactive” each time.
On to `CSC(C)(C)/C=N/O`, for which the Potency entry in assay [1], in [2], in assay [3], in assay [4], in assay [5] and in [6] was “inactive” throughout. Besides, the Potency result in [7], in [8], in assay [9], in assay [10], in assay [11] and in assay [12] was “inactive” each time. Further, the Potency result in [13] and in [14] was “inactive” in each case.
On to `CCSC(=O)N(CC)C1CCCCC1`, for which the Potency entry in assay [1], in assay [2], in assay [3], in [4], in [5] and in assay [6] was “inactive” in each case. For the same molecule, the Potency entry in assay [7], in [8], in [9], in assay [10], in assay [11] and in [12] was “inactive” each time. Moreover, the Potency result in assay [13], in assay [14], in assay [15] and in assay [16] was “inactive” each time.
On to `CC(C)CC(C)Nc1ccc(Nc2ccccc2)cc1` (stereo not given), for which the Potency in assay [1] was 53.5 µM (active); in assay [2], 23.9 µM (active); in [7], 45 µM (active). The Potency result in assay [3], in assay [4], in [5], in assay [6], in [8] and in assay [9] was “inactive” in each case. The Potency result in assay [11] is “inactive”.
Consider `ClSC(Cl)(Cl)Cl`, for which the Potency result in assay [1], in assay [2], in [3], in assay [4], in assay [5] and in assay [6] was “inactive” throughout. Also, the Potency result in assay [7], in [8], in assay [17], in [9], in [11] and in assay [12] was “inactive” throughout. Besides, the Potency result in [13], in assay [14], in assay [18], in assay [15] and in [16] was “inactive” throughout.
